Measurements published in the supplement of paper PMC13380429.

Tests used:
[1] = test system: Vero E6 infected with SARS-CoV-2; assay: morphology score (similarity to uninfected cells); higher = more like uninfected cells; conditions: 24 h
[2] = test system: Vero E6 infected with SARS-CoV-2; assay: SARS-CoV-2 infection rate relative to infected DMSO; higher = more infection, active = 60 or less; conditions: 24 h

SMILES | morphology score [1] | SARS-CoV-2 infection rate [2]
COC(=O)CCC(=O)CN [methyl-aminolevulinate] (10 µM) | 0.118 | 90% (inactive)
Cc1c(CC(C)(C)C(=O)O)n(Cc2ccc(Cl)cc2)c2ccc(F)cc12 (10 µM) | -0.214 | 113% (inactive)
C[C@H](Oc1cc(-c2cnn(C3CCNCC3)c2)cnc1N)c1c(Cl)ccc(F)c1Cl [crizotinib-(S)] (10 µM) | 0.602 | 23% (active)
Cc1nc[nH]c1CCN [4-methylhistamine] (10 µM) | 0.105 | 99.5% (inactive)
N#Cc1c(N)nc(SCc2ncc[nH]2)c(C#N)c1-c1ccc(O)cc1 (10 µM) | -0.0242 | 108% (inactive)
N#CC[C@@H](C1CCCC1)n1cc(-c2ncnc3[nH]ccc23)cn1 [ruxolitinib-(S)] (10 µM) | 0.62 | 105% (inactive)
CSc1ccc(C(=O)c2[nH]c(=O)[nH]c2C)cc1 [enoximone] (10 µM) | 0.104 | 88.5% (inactive)
COc1ccc2cc1Oc1cc3c(cc1OC)CC[N+](C)(C)[C@H]3Cc1ccc(cc1)Oc1c(OC)c(OC)cc3c1[C@@H](C2)[N+](C)(C)CC3 [metocurine] (10 µM) | 0.103 | 104% (inactive)
C[C@]12CCC(=O)C[C@@H]1CC[C@@H]1[C@@H]2CC[C@]2(C)C=CC[C@@H]12 [androstenone] (10 µM) | -0.064 | 112% (inactive)
CCCCCCCCCC(=O)O[C@H]1CC[C@H]2[C@@H]3CCC4=CC(=O)CC[C@@H]4[C@H]3CC[C@]12C [Nandrolone decanoate] (10 µM) | -0.019 | 103% (inactive)
O=C1C(O)=C(O)C(=O)C(O)=C1O [tetroquinone] (10 µM) | 0.0422 | 106% (inactive)
C1CCC(/N=C(\NC23CC4CC(CC(C4)C2)C3)N2CCOCC2)CC1 (10 µM) | -0.0395 | 110% (inactive)
CNC(=O)c1c(-c2ccc(F)cc2)oc2cc(N(CCO)S(C)(=O)=O)c(C3CC3)cc12 [nesbuvir] (10 µM) | 0.111 | 104% (inactive)
Clc1ccc([C@]23CNC[C@H]2C3)cc1Cl [amitifadine] (10 µM) | 0.0575 | 110% (inactive)
CCCc1cc(C)[nH]c(=O)c1CNC(=O)c1cc(-c2ccc(N3CCN(C(C)C)CC3)nc2)cc2c1cnn2C(C)C (10 µM) | 0.0705 | 110% (inactive)
CN1CCN(c2cccc3[nH]c(=O)oc23)CC1 [pardoprunox] (10 µM) | -0.1 | 103% (inactive)
COP(=O)(OC)OC(c1ccc(Cl)cc1)P(=O)(OC)OC (stereo not given) [mifobate] (10 µM) | -0.0183 | 106% (inactive)
O=C(O)/C=C/c1ccc(O)cc1 [naringeninic-acid] (10 µM) | 0.0231 | 102% (inactive)
Cc1noc(NS(=O)(=O)c2ccc(N)cc2)c1C [sulfafurazole] (10 µM) | 0.1 | 100% (inactive)
CO[C@H]1/C=C/O[C@@]2(C)Oc3c(C)c(O)c4c(O)c(c5c(nc6cc(C)ccn65)c4c3C2=O)NC(=O)/C(C)=C\C=C\[C@H](C)[C@H](O)[C@@H](C)[C@@H](O)[C@@H](C)[C@H](OC(C)=O)[C@@H]1C [rifaximin] (10 µM) | 0.0779 | 108% (inactive)
Cc1sc(N)c(C(=O)c2cccc(C(F)(F)F)c2)c1C (10 µM) | -0.0662 | 99% (inactive)
CCc1cc2c(c(CC)n1)CCC(=O)N2Cc1ccc(-c2ccccc2-c2nnn[nH]2)cc1 (10 µM) | 0.264 | 98.5% (inactive)
CCCC[C@@H](NC(=O)[C@@H](Cc1cn(C(=O)OC)c2ccccc12)NC(=O)[C@H](CC(C)(C)C)NC(=O)N1[C@H](C)CCC[C@@H]1C)C(=O)O (10 µM) | 0.0975 | 104% (inactive)
CN(C)CCNc1nc2cc(O)ccc2c2c1C(=O)c1ccccc1-2 (10 µM) | -0.234 | 106% (inactive)
O=C(Nc1cccnn1)N1CCC(=Cc2cccc(Oc3ccc(C(F)(F)F)cn3)c2)CC1 (10 µM) | 0.00817 | 104% (inactive)
Cc1cccc(Nc2cc(Cl)nc(SCC(=O)O)n2)c1C [pirinixic-acid] (10 µM) | 0.0216 | 108% (inactive)
CN(C)[C@@H]1C(O)=C(C(N)=O)C(=O)[C@@]2(O)C(O)=C3C(=O)c4c(O)cccc4[C@@](C)(O)[C@H]3C[C@@H]12 [tetracycline] (10 µM) | 0.157 | 100% (inactive)
COc1cccc(N(C)C(=S)Oc2ccc3c(c2)CCCC3)n1 [liranaftate] (10 µM) | 0.341 | 94% (inactive)
Cc1ccc(S(=O)(=O)Nc2ccc3c(c2)c(C(=O)C(F)(F)F)cn3CC(=O)N[C@@H](CC(C)C)C(=O)O)cc1 (10 µM) | 0.0604 | 104% (inactive)
CCN1/C(=C/C(C)=O)Sc2ccc(OC)cc21 (10 µM) | -0.0524 | 108% (inactive)
